Among the data in PubChem BioAssay (NCI) are growth values, retold here.

Compounds without any hit were thinned out: in the full panel of roughly 83,000, 20% have a hit.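 Each cell line was grown in a 96-well plate and treated with one concentration of compound for 48 hours. Values below 10 were considered active.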 A number with no mark means an inactive call. Calls of active or inactive are those of the source.

Test systems include NCI-H23 lung; NCI-H226 lung; NCI-H322M lung; HOP-62 NSCLC; NCI-H460 lung; NCI-H522 lung; A549/ATCC NSCLC; 786-0 renal; COLO 205 colon; DU-145 prostate; K-562 leukemia; MALME-3M melanoma; MDA-MB-231 breast; SF-268 CNS; SF-295 CNS; SF-539 CNS; UACC-257 melanoma; M14 melanoma; HCT-15 colon; RXF 393 renal.
Holding throughout (assay): NCI-60 one-dose screen, 48 h (100 = growth as untreated, 0 = no growth, -100 = all killed)
Holding throughout (details): 10 µM unless noted

Regarding `Cc1ccc(C=C2C(Cl)=C(Cl)C(Cl)=C2Cl)cc1`, the growth in the assay on NCI-H23 lung was -57.5% (active); with NCI-H226 lung, -79% (active); in the assay with NCI-H322M lung it was -37.2% (active); in the assay with HOP-62 NSCLC it was -58.6% (active); with NCI-H460 lung, -31.3% (active); in the assay on NCI-H522 lung, -57.2% (active). Further, the growth in the assay with A549/ATCC NSCLC was -61.2% (active); with 786-0 renal, -86.8% (active); with COLO 205 colon, -80.3% (active); in the assay on DU-145 prostate, -45.3% (active); in the assay on K-562 leukemia it was 24.6%; with MALME-3M melanoma it was -45.1% (active). The growth is -6.71% (active) in the assay with MDA-MB-231 breast; -68.6% (active) in the assay with SF-268 CNS; -19.5% (active) with SF-295 CNS; -84.5% (active) in the assay on SF-539 CNS; -83.2% (active) in the assay with UACC-257 melanoma; -85.8% (active) in the assay on M14 melanoma. For the same molecule, the growth with HCT-15 colon was -69.5% (active).
Take `C=C1c2c(C)nn(-c3ccc(C#CCOC4OC(CO)C(O)C(O)C4O)cc3)c2N(C)C23C[C@H]1C1(C)c4c(C)nn(-c5ccc(C#CCOC6OC(CO)C(O)C(O)C6O)cc5)c4N(C)C(C)(C[C@H]12)C3` (stereo partly specified): the growth with NCI-H23 lung is 12.4%; in the assay on NCI-H226 lung it was 23.4%; in the assay with NCI-H322M lung it was 1.68% (active); in the assay on HOP-62 NSCLC, 3.61% (active); in the assay with NCI-H460 lung, -45.9% (active); in the assay on NCI-H522 lung, -3.82% (active). Also, the growth in the assay on A549/ATCC NSCLC is 24.9%; in the assay on 786-0 renal, 17.2%; in the assay on COLO 205 colon it was 8.45% (active); in the assay on DU-145 prostate it was 16.9%; in the assay with K-562 leukemia, 9.32% (active); in the assay with MALME-3M melanoma it was 5.2% (active). Moreover, the growth was 5.4% (active) in the assay with MDA-MB-231 breast; 37.5% in the assay with RXF 393 renal; 7.57% (active) in the assay with SF-268 CNS; -15.3% (active) in the assay on SF-539 CNS; 34.2% in the assay with UACC-257 melanoma; 0.248% (active) with M14 melanoma. In addition, the growth in the assay on HCT-15 colon was 21.7%.
Take `O=C(/C=C/c1ccccc1Cl)c1ccc(O)cc1`: the growth with NCI-H23 lung was 93.7%; with NCI-H226 lung, 95.2%; in the assay on NCI-H322M lung, 89.5%; in the assay on HOP-62 NSCLC, 117%; in the assay on NCI-H460 lung, 93.8%; with NCI-H522 lung it was 58.2%. Moreover, the growth is 41.8% in the assay with A549/ATCC NSCLC; 85% in the assay with 786-0 renal; 90% in the assay on COLO 205 colon; -7.3% (active) with DU-145 prostate; 32.8% in the assay on K-562 leukemia; 93.1% in the assay with MALME-3M melanoma. Besides, the growth with MDA-MB-231 breast is 89%; with SF-268 CNS, 53.7%; in the assay with SF-295 CNS it was 47.4%; with SF-539 CNS, 94.1%; in the assay on UACC-257 melanoma it was 116%; in the assay with M14 melanoma, 76.8%. The growth in the assay on HCT-15 colon was 37.5%.
Turning to `COc1ccc2nc3cc(Cl)ccc3c(Nc3cc(C(C)C)c(O)cc3C)c2c1`, the growth in the assay with NCI-H23 lung is 40.1%; with NCI-H226 lung, 79.5%; in the assay with NCI-H322M lung it was 51.5%; with HOP-62 NSCLC, 58.2%; in the assay with NCI-H460 lung, 35.3%; with NCI-H522 lung it was -20.1% (active). For the same molecule, the growth in the assay on A549/ATCC NSCLC was 14.5%; with 786-0 renal, 35.5%; with COLO 205 colon it was 15.7%; in the assay on DU-145 prostate, 52.3%; with K-562 leukemia it was 19.4%; in the assay with MALME-3M melanoma it was 39.3%. Besides, the growth is 37.7% in the assay with MDA-MB-231 breast; 64% in the assay on SF-268 CNS; 5.22% (active) with SF-295 CNS; 59.5% in the assay on SF-539 CNS; 47% in the assay on UACC-257 melanoma; 56.2% with M14 melanoma.
Consider `Cc1ccc(C(=O)Nc2ccc(Cl)cc2C(=O)NCc2ccccc2)cc1`, for which the growth was 96.7% with NCI-H23 lung; 92.9% in the assay on NCI-H226 lung; 98.2% with NCI-H322M lung; 88.3% in the assay on HOP-62 NSCLC; 92.4% with NCI-H460 lung; 53.9% in the assay with NCI-H522 lung. Moreover, the growth in the assay on A549/ATCC NSCLC is 85.9%; in the assay on 786-0 renal, 97.8%; in the assay with COLO 205 colon, 97.4%; in the assay with DU-145 prostate, 96%; in the assay on K-562 leukemia, 30%; with MALME-3M melanoma, 88.9%. For the same molecule, the growth in the assay on MDA-MB-231 breast is 95.8%; with RXF 393 renal, 87.4%; in the assay with SF-268 CNS it was 94.2%; in the assay with SF-539 CNS, 82.3%; in the assay with UACC-257 melanoma it was 85.2%; in the assay on M14 melanoma, 74.9%. Further, in the assay with HCT-15 colon, the growth is 57.4%.
`c1cnc2n[nH]c(Nc3ncnc4c3sc3ncccc34)c2c1`: the growth is 82.4% in the assay on NCI-H23 lung; 93.8% in the assay on NCI-H226 lung; 106% with NCI-H322M lung; 90.8% in the assay on HOP-62 NSCLC; 96% in the assay on NCI-H460 lung; 82.1% in the assay on NCI-H522 lung. Besides, the growth was 87.3% in the assay on A549/ATCC NSCLC; 106% in the assay on 786-0 renal; 107% in the assay on COLO 205 colon; 115% in the assay with DU-145 prostate; 86.8% with K-562 leukemia; 92.9% in the assay on MALME-3M melanoma. The growth in the assay with MDA-MB-231 breast was 97.4%; in the assay with RXF 393 renal, 99.6%; in the assay on SF-268 CNS, 108%; with SF-539 CNS it was 105%; in the assay on UACC-257 melanoma it was 90.3%; with M14 melanoma, 97.4%. For the same molecule, in the assay with HCT-15 colon, the growth is 95.1%.
`Fc1ccc(-c2nnc(-c3c(-c4ccc(F)cc4)nc4ncccn34)o2)cc1`: the growth in the assay with NCI-H23 lung is 98.2%; with NCI-H226 lung, 113%; in the assay on NCI-H322M lung, 105%; in the assay with HOP-62 NSCLC, 105%; in the assay on NCI-H460 lung, 111%; in the assay on NCI-H522 lung, 89.1%. Besides, the growth with A549/ATCC NSCLC was 96%; with 786-0 renal it was 93.1%; in the assay with COLO 205 colon, 104%; with DU-145 prostate it was 103%; in the assay with K-562 leukemia, 89.3%; with MALME-3M melanoma, 121%. Besides, the growth was 122% in the assay with MDA-MB-231 breast; 97.8% in the assay with RXF 393 renal; 93% in the assay with SF-295 CNS; 94.4% in the assay on SF-539 CNS; 107% in the assay on UACC-257 melanoma; 112% with M14 melanoma. The growth in the assay with HCT-15 colon was 87.9%.
As for `O=C1OCCCCCCCCCC#Cc2ccccc21`, the growth in the assay on NCI-H23 lung was 97%; in the assay with NCI-H226 lung, 110%; in the assay with NCI-H322M lung, 126%; in the assay with HOP-62 NSCLC, 99.7%; in the assay with NCI-H460 lung it was 133%; in the assay on NCI-H522 lung it was 71.2%. Also, the growth with A549/ATCC NSCLC is 103%; with 786-0 renal it was 103%; with COLO 205 colon, 100%; in the assay with DU-145 prostate it was 116%; in the assay with K-562 leukemia it was 94.2%; with MALME-3M melanoma it was 146%. Further, the growth is 110% in the assay on MDA-MB-231 breast; 182% in the assay with SF-268 CNS; 151% in the assay on SF-295 CNS; 105% with SF-539 CNS; 124% with UACC-257 melanoma; 109% with M14 melanoma. Also, the growth in the assay on HCT-15 colon is 109%.
